SMILES strings stand for the structures. The whole screen tested about 310,000 compounds, of which about 14,000 (4.5%) showed an effect of 50% or more. Effects have a minus sign here. What follows is part of a selection rich in strong results, with near analogues and random picks from the rest.
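Further: peak tail current of the secondary pulse compared with the same well before compound.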

The target in the assay is human ether-à-go-go-related gene (hERG) potassium channel (human, UniProt Q12809). The experiment in a line: primary screen, population patch clamp on CHO cells stably expressing hERG; higher = less effect of the substance.
Chain of human ether-à-go-go-related gene (hERG) potassium channel (Q12809 whole entry, looked up): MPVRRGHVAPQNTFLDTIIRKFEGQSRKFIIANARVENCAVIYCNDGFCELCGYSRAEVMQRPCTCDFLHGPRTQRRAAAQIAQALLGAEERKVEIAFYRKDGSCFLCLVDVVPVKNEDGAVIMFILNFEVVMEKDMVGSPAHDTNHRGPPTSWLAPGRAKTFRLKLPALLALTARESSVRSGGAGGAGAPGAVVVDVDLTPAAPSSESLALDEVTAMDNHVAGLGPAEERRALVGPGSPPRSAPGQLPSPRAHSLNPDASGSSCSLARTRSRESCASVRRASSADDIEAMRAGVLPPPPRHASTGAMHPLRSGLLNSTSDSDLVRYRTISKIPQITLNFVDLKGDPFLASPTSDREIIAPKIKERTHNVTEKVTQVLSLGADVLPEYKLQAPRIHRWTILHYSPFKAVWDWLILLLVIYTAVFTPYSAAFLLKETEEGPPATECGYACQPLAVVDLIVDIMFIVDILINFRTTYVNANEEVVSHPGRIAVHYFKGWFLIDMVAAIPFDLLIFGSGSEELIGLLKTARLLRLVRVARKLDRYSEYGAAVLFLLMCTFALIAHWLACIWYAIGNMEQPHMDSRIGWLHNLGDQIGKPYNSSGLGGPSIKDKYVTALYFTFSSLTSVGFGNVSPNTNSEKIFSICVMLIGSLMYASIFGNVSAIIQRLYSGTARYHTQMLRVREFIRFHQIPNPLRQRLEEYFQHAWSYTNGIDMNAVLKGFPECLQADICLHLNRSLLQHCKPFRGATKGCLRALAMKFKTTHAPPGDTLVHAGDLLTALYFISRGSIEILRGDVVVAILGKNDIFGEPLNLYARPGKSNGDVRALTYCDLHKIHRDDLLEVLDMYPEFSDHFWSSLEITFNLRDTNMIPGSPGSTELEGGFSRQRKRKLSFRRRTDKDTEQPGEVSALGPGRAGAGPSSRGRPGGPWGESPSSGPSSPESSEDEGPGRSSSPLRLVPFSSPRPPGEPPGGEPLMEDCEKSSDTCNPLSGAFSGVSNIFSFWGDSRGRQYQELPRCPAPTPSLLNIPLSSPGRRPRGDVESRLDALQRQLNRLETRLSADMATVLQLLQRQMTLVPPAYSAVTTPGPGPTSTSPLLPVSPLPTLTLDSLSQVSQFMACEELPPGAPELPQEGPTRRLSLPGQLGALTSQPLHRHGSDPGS
For `COC(=O)CNC(=O)C1CCN(S(=O)(=O)c2cnc[nH]2)CC1`, the “hERG current change (%, negative = inhibition) at 10uM” value was determined as -1.84%.

As for `COc1ccccc1OCCNC(=O)C1CC(=O)N(Cc2ccccc2)C1` (stereo not shown), the “hERG current change (%, negative = inhibition) at 10uM” value stood at -10.2%. The result for `COc1cccc(NC(=O)c2ccc(CN3CCN(c4ccccc4)CC3)cc2)c1` reads -48.8%. The result for `CCOC(=O)Cn1c(=O)n(Cc2ccco2)c(=O)c2ccc(C(=O)NC3CCCC3)cc21` reads -18.9%; that for `CC(=O)c1cc(CN2CCC(n3nccc3NC(=O)c3ccccc3C)CC2)cs1`, -57.8%.

For `N/C(CS(=O)(=O)c1ccc(F)cc1)=N\O`, the “hERG current change (%, negative = inhibition) at 10uM” value was 11.8%. Regarding `COc1ccc(N2CCN(C(=O)c3ccccc3)CC2)c([N+](=O)[O-])c1`, the “hERG current change (%, negative = inhibition) at 10uM” value was -67.7%. With `Cc1cccc(N/N=C/c2ccc(C)s2)c1`, the “hERG current change (%, negative = inhibition) at 10uM” value was 19.7%. Next, `CCn1c(SCC(=O)N/N=C/C(C)=C\c2ccco2)nnc1-c1ccccc1`: -39%; `COc1ccccc1CNC(=O)CS(=O)Cc1nc(-c2ccc(OC)c(OC)c2)oc1C` (stereo not shown): -6.47%.

Take `O=C(CCNC(=O)c1ccc([N+](=O)[O-])cc1)Nc1cccc(S(=O)(=O)N2CCCCCC2)c1`: the “hERG current change (%, negative = inhibition) at 10uM” value is recorded as -75.1%. Turning to `Cc1ccc(C(=O)CNc2ccccc2)cc1`, the “hERG current change (%, negative = inhibition) at 10uM” value is 16.2%. As to `Nc1nc(COC(=O)C2CCN(C(=O)c3ccc(Cl)cc3)CC2)nc(Nc2ccccc2)n1`, the “hERG current change (%, negative = inhibition) at 10uM” value is recorded as -67.8%. On to `CC(=O)c1ccc(N/N=C2/CCCNC2=O)cc1`, for which the “hERG current change (%, negative = inhibition) at 10uM” value was 11.3%. Next, `Cc1ccc(CN2CCC(n3nccc3NC(=O)CCOc3ccccc3)CC2)cc1C`: -48.2%; `O=C(CN1C(=O)NC2(CCCCCC2)C1=O)c1ccc(OC(F)F)cc1OC(F)F`: -35%.

Regarding `CN(C)c1ccc(/C=N/NC(=O)c2ccc3c(c2)OCCO3)cc1`, the “hERG current change (%, negative = inhibition) at 10uM” value is recorded as 9.93%. Next, `O=C(CNC(=O)c1cccnc1)N/N=C/c1cccnc1`: 8.4%; `CCOC(=O)c1sc(=S)n(-c2ccc(Cl)cc2)c1C`: -37.4%. The result for `CCN1CCN(CC(O)COc2ccc3c(c2)CCC3)CC1.Cl` (stereo not shown) reads 5.59%; that for `C=CCc1ccccc1OCC(O)CN1CCN(c2ccccc2F)CC1.Cl` (stereo not shown), -40.9%; that for `CCC(C(=O)N1CCN(c2ncccn2)CC1)c1ccccc1` (stereo not shown), -0.742%.

In the case of `Cc1ccc(OCCNCC(O)COc2ccccc2)cc1.O=C(O)C(=O)O` (stereo not shown), the “hERG current change (%, negative = inhibition) at 10uM” value was -44.2%. The result for `CCCCC[C@H](O)/C=C/C1=C(CCCCCCC(=O)O)C(=O)CC1` reads 17.9%; that for `Cn1c(CN2CCN(c3ccc(Cl)cc3)CC2)nc2ccccc21`, -14.3%. The result for `CCCCCN(C(=O)CCC(=O)OCC(=O)c1cccc(OC)c1)c1c(N)n(CCCC)c(=O)[nH]c1=O` reads -64.6%. The result for `C[C@@H](C(=O)NCC1CC1)[C@H]1C[C@]1(C)[C@H](NC(=O)OCc1ccccc1)c1ccccc1` reads -7.08%; that for `COc1cccc(OC)c1CN1CCCC(C(=O)c2cccc(Cl)c2)C1` (stereo not shown), -69%; that for `Cc1ccc(Cn2c(C)nc3c(c2=O)c2nc4ccccc4nc2n3Cc2ccco2)cc1`, 5.72%. On to `CN(C(=O)COC(=O)C12CC3CC(CC(Cl)(C3)C1)C2)C1(C#N)CCCCC1`, for which the “hERG current change (%, negative = inhibition) at 10uM” value is reported as -53.5%. Next, `CCOc1ccc2[nH]c(=O)c(CN(CCN3CCCC3)C(=S)Nc3ccccc3OCC)cc2c1`: -70.2%; `CC(C)OCC(O)CN1CCN(C(c2ccccc2)c2ccccc2)CC1.Cl` (stereo not shown): -58.1%; `COc1ccc(CC(=O)NCc2cccs2)cc1OC`: 2.71%. For `C=CCn1c(SCC(=O)NC(=O)NC2CCCC2)nnc1C1CCCCC1`, the “hERG current change (%, negative = inhibition) at 10uM” value worked out at 3.7%. For `COc1ccc(N(CC(=O)Nc2cc(C)on2)S(=O)(=O)c2ccc(Cl)cc2)cc1`, the “hERG current change (%, negative = inhibition) at 10uM” value is listed as 9.89%. The result for `COc1ccc(N(C(=O)CNC(=O)c2cccs2)C(C(=O)NCC2CCCO2)c2ccccc2)cc1OC` (stereo not shown) reads 4.94%; that for `COc1ccc(NC(=O)c2coc3ccccc23)cc1OC`, 6.21%. The result for `O=c1[nH]c2ccc(NS(=O)(=O)c3ccc(Cl)cc3)cc2[nH]1` reads 15.8%; that for `O=C(CCC(=O)N1CCSc2ccccc21)NCCc1ccccc1`, -30.5%; that for `Cc1ccc(CN2CCN(Cc3cccc(-n4cccn4)c3)CC2CCO)cc1` (stereo not shown), -74.5%. The result for `CC1(C)CC(=O)C=C(Nc2ccccc2NC(=O)c2cnccn2)C1` reads -64.7%; that for `O=C(CCCn1c(=O)c2ccccc2n(Cc2cccc(F)c2)c1=O)NC1CCN(Cc2ccccc2)CC1`, -68.6%; that for `CN(CC(=O)Nc1ccc(Cl)cc1)CC(=O)Nc1cc(Cl)ccc1C#N`, -38.4%. On to `CCN(CC)CCOc1nnc(-c2ccc(C)cc2)c2ccccc12`, for which the “hERG current change (%, negative = inhibition) at 10uM” value is on record as -67.7%. Next, `CC(/C=N/NC(=O)CNc1n[nH]c(=O)[nH]c1=O)c1ccccc1` (stereo not shown): 2.52%. Consider `COc1ccc(NC(=O)NCCN2CCN(c3cccc(Cl)c3)CC2)cc1`, for which the “hERG current change (%, negative = inhibition) at 10uM” value turned out to be -31.6%. The result for `Cc1ccc(Sc2ccc([N+](=O)[O-])cc2[N+](=O)[O-])nc1` reads -19.1%; that for `O=C(Nc1ccncc1)c1cc(S(=O)(=O)N2CCOCC2)ccc1Cl`, -46.6%; that for `Cc1ccc(NC(=O)CSc2nnc(-c3ccccn3)n2C)cc1`, -28.1%. The result for `CCN(CC(=O)NCc1ccc(F)cc1)CC(=O)Nc1ccccc1-c1ccccc1` reads -16%; that for `CC(C)(C)OC(=O)N[C@@H](CC(=O)OCc1ccccc1)C(=O)O`, 10.9%; that for `COc1cc(/C=C(\C#N)c2ccccn2)ccc1OCC(=O)Nc1cccc(C(F)(F)F)c1.Cl`, 0.582%.

Take `O=C(Cc1ncc(C(F)(F)F)cc1Cl)NCc1cccnc1`: the “hERG current change (%, negative = inhibition) at 10uM” value is recorded as 17.1%.

As for `CC(NC(=O)c1cccs1)C(c1cccs1)N1CCN(Cc2ccccc2)CC1` (stereo not shown), the “hERG current change (%, negative = inhibition) at 10uM” value is on record as -72.7%. Next, `CCOc1ccc(N(C(=O)CNC(=O)c2ccco2)C(C(=O)NC2CCCC2)c2ccncc2)cc1` (stereo not shown): -10.7%; `Cc1nc2ccccc2c(=O)n1-c1ccc(F)cc1`: -12.1%; `Cn1cc(CNCc2ccc(-n3cccn3)cc2)c(-c2ccccc2F)n1`: -62.2%. The result for `O=C(NCc1ccccc1F)C1CCN(S(=O)(=O)c2ccccc2)CC1` reads -12.1%. Turning to `Cc1ccc(N2C(=O)N(CC(=O)NC(c3ccccc3)c3ccccc3)C(=O)C2C)cc1` (stereo not shown), the “hERG current change (%, negative = inhibition) at 10uM” value was -32.6%. The result for `OCCCc1nc2n(n1)C(c1ccccc1)C=C(c1ccc(F)cc1)N2` (stereo not shown) reads -12.8%. With `CC(=O)N1c2ccc(S(=O)(=O)N3CCCC(C(=O)NCc4ccccc4)C3)cc2CC1C` (stereo not shown), the “hERG current change (%, negative = inhibition) at 10uM” value is given as 13.7%. The result for `O=C(CN1CCN(Cc2ccc(F)cc2Cl)CC1)NCc1ccccc1` reads -23.2%. Next, `CC(=O)Oc1ccc2c(=O)c(-c3ccccc3)c(C)oc2c1`: 16.2%. Next, `CCC1=NN(C(=O)Cc2ccc([N+](=O)[O-])cc2)C(O)(c2ccncc2)C1` (stereo not shown): -11.9%; `Cl.O=C(O)CCNc1nc(-c2ccccc2)nc2ccccc12`: 2.17%; `CC(C)CC1C(C#N)=C(N)SC(N)=C1C#N`: 15.9%.

Consider `O=C(COc1cc(Cl)ccc1Cl)Nc1ccc2[nH]c(=O)[nH]c2c1`, for which the “hERG current change (%, negative = inhibition) at 10uM” value is 12.8%. Turning to `Cc1nc2ccccc2c(=O)[nH]1`, the “hERG current change (%, negative = inhibition) at 10uM” value was determined as 3.94%. Take `Cc1cccc(N2CCN(C(=O)C3CCCN(S(=O)(=O)c4c(C)noc4C)C3)CC2)c1C` (stereo not shown): the “hERG current change (%, negative = inhibition) at 10uM” value is on record as -22.3%. Next, `O=C(CCNS(=O)(=O)c1ccc(Cl)cc1)N1CCOCC1`: 22.4%.

As to `CCOc1cc(/C=N/NC(=O)c2nn(C)cc2Br)ccc1OCc1ccccc1Cl`, the “hERG current change (%, negative = inhibition) at 10uM” value is -14.7%. As to `CNc1nc(C)nc(-n2nc(C)cc2C)n1`, the “hERG current change (%, negative = inhibition) at 10uM” value is given as 15.8%. Next, `CC(=O)c1ccc(NC(=O)CSc2nnc(-c3ccco3)o2)cc1`: -73.9%. The result for `COc1ccccc1CNC(=O)C1CCN(S(=O)(=O)c2ccc(-n3cnnn3)cc2)CC1` reads -66.9%; that for `O=C(CSc1nc(=O)n(CCCN2CCOCC2)c2c1CCC2)Nc1ccc(F)cc1F`, -41.8%; that for `O=C(NCc1ccc2c(c1)OCO2)C1CC(=O)N(c2ccc(F)cc2)C1` (stereo not shown), -29.9%. Take `COCCNC(=S)N/N=C(\C)c1cccc([N+](=O)[O-])c1`: the “hERG current change (%, negative = inhibition) at 10uM” value is on record as -70.4%. With `COCC1CCN(C(=O)c2oc3c(F)cccc3c2C)C1` (stereo not shown), the “hERG current change (%, negative = inhibition) at 10uM” value is listed as 0.639%. `CCC1CCCCN1C(=O)CSc1nnc(CNC(=O)c2c(F)cccc2Cl)o1` (stereo not shown): the “hERG current change (%, negative = inhibition) at 10uM” value is recorded as 10.7%. Next, `CCOc1ccc(Cl)cc1CNCCCSc1ncccn1`: -37.3%. The result for `O=C1CCc2cc(S(=O)(=O)NC3CCCCC3)cc3c2N1CC3` reads 1.44%; that for `COC(=O)c1ccc(NS(=O)(=O)c2ccc(SC)cc2)cc1`, -2.34%. The result for `CCOc1cnn(-c2cc(Oc3ccc(C)cc3)ncn2)c(=O)c1Cl` reads -12.4%; that for `c1cnc2ccc(C(c3nnnn3C3CCCC3)N3CCN4CCCC4C3)cc2c1` (stereo not shown), -45.2%.

For `CCN(c1ccc(NC(=O)COC(=O)CCC(=O)c2ccc(F)cc2)cc1)C(C)C`, the “hERG current change (%, negative = inhibition) at 10uM” value is -4.95%.

As for `O=C(N/N=C/c1cc(Br)cc(Br)c1O)c1ccncc1`, the “hERG current change (%, negative = inhibition) at 10uM” value amounted to 15.6%. Next, `CSc1nc(N2CCOCC2)c2c3c(sc2n1)CCCC3`: -2.32%; `CCCCC(O)CN1CCC(c2ccccc2)CC1` (stereo not shown): -56.6%; `COCCNc1nc(SCC(=O)N2CCN(c3ccccc3OC)CC2)nc2ccccc12`: -88.6%. The result for `Cc1cc2oc(C(=O)Nc3c(C)n(C)n(-c4ccccc4)c3=O)c(C)c2cc1Cl` reads -72.2%. Next, `CCCCc1cc(=O)oc2cc(C)cc(OC(C)C(=O)NCc3ccncc3)c12` (stereo not shown): -36%.
